HT1080 IDH1KD tx = HT-1080 IDH1 knockdown cell toxicity (counter line); hit rate 2% among 360,000; Potency, µM (highest dose often 46.1 µM), without a hit: top-dose activity, negative = toxicity, most hits filed as cytotoxic; AID 686971; HT-1080 IDH1 knockdown viability, ATP luminescence, 48 h;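 further: potency means the concentration at half of the fitted maximal effect; 0% = DMSO wells and -100% = cell-free medium wells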
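CellTiter-Glo luminescence after 48 h compound exposure at 37 degrees C of IDH1-knockdown HT-1080 cells in 5% FBS RPMI. %Activity scaled between DMSO wells and cell-free media wells, with curves fitted and assigned curve classes.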
IL1B secr inh = inhibitors of inflammasome signaling (IL-1 beta secretion); AID 743279; THP-1 LPS/ATP IL-1B secretion, AlphaLISA, 16 h; stronger effect = lower value; hit rate 4.7% among 360,000; activity change, % at 57.5 µM; in the data active means activity change below about -50%; inconclusive means mostly about -30% to -49%
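THP-1 cells pretreated 1 hr with compounds (up to 57.5 uM final), then stimulated with LPS (250 ng/mL final) plus ATP (1.25 mM final); secreted IL-1B measured by AlphaLISA after 16 hr, decreased signal indicating inhibition.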
DT40 TDP1 no CPT = qHTS for Inhibitors of human tyrosyl-DNA phosphodiesterase 1 (TDP1): qHTS in cells in absence of CPT | DT40 Tdp1-/- hTDP1 cells, no CPT, ATP luminescence, 48 h | Potency, µM (doses to about 46.2 µM), for inactives: at the highest dose activity change, negative = growth inhibition, usual class: inhibitors | hit rate 15% among 420,000 | AID 686978, 2013; further: potency means the concentration at half of the fitted maximal effect; nearly all actives have a fitted effect of over 55% in size
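Readout: luminescence from CellTiter-Glo after 30 min in the dark at RT. Cells: DT40 Tdp1-/- with stable hTDP1, 400/well. Exposure: compounds alone, ≥48 hr, 37 °C.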
DT40 TDP1 CPT = growth inhibition of DT40 Tdp1-/-;hTDP1 cells with camptothecin (screen for TDP1 inhibitors); chicken DT40 Tdp1-/-;hTDP1 cells + 20 nM CPT, ATP luminescence, 48 h; Potency, µM (doses to about 46.2 µM), for the others: at the highest dose activity change, negative = growth inhibition, most hits filed as inhibitors; hit rate 12% among 420,000; AID 686979; further: potency means the concentration at half of the fitted maximal effect; nearly all actives have a fitted effect of over 55% in size
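Chicken DT40 Tdp1-/- cells stably complemented with human TDP1 were seeded at 400 cells/well in medium containing 20 nM camptothecin, exposed to pin-transferred compounds, and grown at 37 °C for at least 48 hr. Viability was read as ATP luminescence.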
ELG1 DNA repair = blocks ELG1-dependent DNA repair in HEK293T cells; AID 504467; hit rate 2.3% among 330,000; HEK293T ELG1-luciferase reporter, luminescence, 16 h; DNA damage induced by 5-fluorouridine; Potency, µM (series often up to 46.1 µM), without a hit: top-dose activity change, negative = inhibition, usual class: inhibitors; further: potency means the concentration at half of the fitted maximal effect; nearly all actives have a fitted effect of over 55% in size
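Overnight (16 hr) co-exposure of 2,000 cells/well to 5-fluorouridine and compound at 37 °C preceded detection. Luciferase was quantified via ONE-Glo luminescence; loss of signal denotes inhibition.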
HT1080-NT tox = kills 2HG-producing HT-1080-NT fibrosarcoma cells; AID 686970; Potency, µM (highest dose often 46.1 µM), inactives show at the highest dose activity, negative = less viability, usual class: cytotoxic; HT-1080-NT fibrosarcoma viability, CellTiter-Glo ATP luminescence, 48 h; hit rate 1.6% among 360,000;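 further: NT is the 2HG producing partner of a matched IDH1 knockdown line; potency means the concentration at half of the fitted maximal effect; 0% = DMSO-treated cells and -100% = media-only wells without cells; nearly all actives have a fitted effect of over 55% in size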
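Viability by CellTiter-Glo luminescence after 48 h compound exposure at 37C of HT-1080-NT cells (750/well, RPMI, 5% FBS). % activity scaled between DMSO wells and medium-only wells, then curve-fitted and categorized by curve class.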
Numbers without * were called inactive; ? = inconclusive; / = no result shown. Only some compounds are listed: those with a hit (about 19% of all), similar ones and a draw of the others. Unless noted, the call rests on the fitted dose curve; in most records, active means well fitted curve in the direction sought with a large enough effect; inconclusive means small, poorly fitted or top-dose-only effect, or another doubt; inactive means no such curve, though single readings can be large; an effect the other way counts as inactive or inconclusive. Unless noted, on the % scale 0 is the no-effect control and ±100 the full control effect.

SMILES	HT1080 IDH1KD tx	IL1B secr inh	DT40 TDP1 no CPT	DT40 TDP1 CPT	ELG1 DNA repair	HT1080-NT tox
Cc1ccc(S(=O)(=O)N2C[C@H]3[C@H]4C(=O)N(Cc5ccccc5)C(=O)[C@H]4CC(=O)[C@H]3[C@@H]2c2ccccc2Cl)cc1	4%	-6	?	-28%	/	29%
CC(C)CNC(=O)C1(C)CCCN1C(=O)c1ccc2c(c1)CCO2 (stereo not drawn)	21%	3	-6%	0%	/	20%
Cc1noc(COc2ccccc2OCC(N)=O)n1	20%	/	-21%	1%	/	8%
Cc1cc(C)c2ccc(NN)nc2c1O	?	61	18µM*	?	-10%	-23%
CCNc1nc(NCC)nc(N/N=C/c2ccc(O)c(O)c2)n1	-7%	19	-4%	23µM*	?	-4%
O=C(Nc1c(-c2ccccc2)[nH][nH]c1=O)c1ccc(Br)cc1	10%	12	5%	-11%	/	12%
CCn1c(=O)n(CC)c2cc(N3CCCC3)c(NC(=O)c3cc(Br)ccc3OC)cc21	6%	-14	?	?	?	-3%
CSc1ccc(CN2CCC(N3CCC(C(=O)NC4CC4)CC3)CC2)cc1	-24%	-28	8.2µM*	21µM*	/	-5%
COc1ccc(NC(=O)C2Cc3c(-c4ccc5c(c4)OCO5)ccnc3O2)cc1OC (stereo not drawn)	16µM*	-7	8.2µM*	9.2µM*	/	?
CCOC(=O)c1c(NC(=O)c2ccco2)n(C2CCCCC2)c2nc3ccccc3nc12	16µM*	-21	8.2µM*	7.3µM*	?	?
COc1cc(C(O)c2nc(-c3cccc(F)c3)cs2)ccc1F (stereo not drawn)	-27%	0	18µM*	?	/	?
C[C@H]1C[C@H]2[C@@H]3CCC4=CC(=O)C=C[C@]4(C)[C@@]3(F)[C@@H](O)C[C@]2(C)[C@@]1(O)C(=O)CO	22%	-59*	-11%	-11%	/	?
O=C(c1ccccc1)[C@@H]1[C@@H](C(=O)c2ccc(F)cc2)[C@@]2(C(=O)Nc3ccccc32)[C@H]2c3ccccc3C=CN12	-14%	?	15µM*	23µM*	?	-1%
Cc1ccc(S(=O)(=O)N(Cc2ccc(Cl)cc2)c2ccccc2C(=O)O)cc1	1%	0	-21%	9%	7%	1%
CN(Cc1ccccc1)c1nc2c(c(=O)n(C)c(=O)n2C)n1CCSc1ncccn1	-1%	6	18µM*	23µM*	?	-3%
S=c1[nH]nc(-c2cccnc2)n1/N=C/c1ccc(Br)s1	-6%	18	-3%	13%	-1%	-1%
NCCCCCc1cn(CC(=O)NCCCCCCCCCCC(=O)N2CCNCC2)nn1	-1%	20	6%	6%	?	1%
CCc1ccc(CN(C)C(=O)c2cc(S(=O)(=O)N3CCN(CC)CC3)ccc2Cl)cc1	-10%	-67*	18µM*	?	-19%	-8%
CCc1ccc(-n2c(=O)c3cccnc3n2CC(=O)N(CC)c2cccc(C)c2)cc1	/	/	13µM*	23µM*	/	/
Fc1ccc(-n2ncc3c(Nc4ccc(Oc5ccc(Cl)cc5)cc4)ncnc32)cc1	/	/	18µM*	?	/	/
COc1ccccc1-c1cc(C(F)(F)F)nc(S(=O)(=O)CCCC(=O)O)n1	8.9µM*	-87*	?	14µM*	15%	11µM*
CCc1noc(C)c1C(=O)Nc1nc(-c2ccc(OC)cc2)cs1	-17%	32	13µM*	?	-9%	-9%
COc1ccc(/C=C2\SC(=S)N(CCC(=O)NC3CCCC3)C2=O)cc1OC	0%	-10	16µM*	?	2%	16%
NS(=O)(=O)c1cccc(NC(=O)COC(=O)/C=C/c2nc3ccccc3s2)c1	10%	26	-25%	-2%	?	7%
COc1ccccc1NS(=O)(=O)c1cc(NC(=S)Nc2cc(C)cc(C)c2)ccc1Cl	10%	?	5.2µM*	12µM*	?	11%
SMILES	HT1080 IDH1KD tx	IL1B secr inh	DT40 TDP1 no CPT	DT40 TDP1 CPT	ELG1 DNA repair	HT1080-NT tox
COc1ccc(-c2csc(/C(C#N)=C\c3ccc(OC)c([N+](=O)[O-])c3)n2)cc1	9%	6	?	?	-13%	10%
CC(C)(C)OC(=O)C[C@H]1C/C=C\C[C@H](CC(=O)NCCO)C(=O)NC[C@@H](c2ccccc2)OC1=O	12%	-6	-10%	-1%	18%	4%
CC(C)c1nc(N2CCN(C(=O)c3ccccc3)CC2)c(C#N)c2c1COC(C)(C)C2	9%	-22	?	?	?	15%
CCCCCCCCN1[C@@H](CC(=O)OC)c2ccc(/C=C/C(=O)OC)cc2S1(=O)=O	/	/	-7%	0%	/	/
CCOCCCNC(=S)NCCCNc1nc2c(C)c(C)ccc2cc1C#N	?	-95*	?	?	?	?
CCCCn1c(N)c(N(CCOC)C(=O)c2sc3cc(F)ccc3c2Cl)c(=O)[nH]c1=O	-1%	-12	-8%	0%	7%	-1%
O=C(C[C@@H]1C/C=C\CC[C@@H](Cc2ccc(F)cc2)C(=O)OC[C@@H](Cc2ccccc2)NC1=O)NCCO	7%	11	?	15µM*	-4%	16%
CCC(Oc1ccccc1)C(=O)N1CCN(S(=O)(=O)c2ccccc2)CC1 (stereo not drawn)	4%	6	?	-14%	-5%	-3%
CCc1nnc(NC(=O)c2sc3nc4cc(C)ccc4cc3c2N)s1	4%	0	2.9µM*	2.6µM*	-5%	24%
C/C(=N\NC(=O)c1ccc(OC2OCCOC2Oc2ccc(C(=O)N/N=C(\C)c3ccncc3)cc2)cc1)c1ccncc1 (stereo not drawn)	?	-2	7.3µM*	6.5µM*	?	?
CC1CCC(NCCNC(=O)c2ccco2)CC1 (stereo not drawn)	5%	-7	12%	17%	1%	10%
Cc1ccc(N(C)S(=O)(=O)c2ccc(-c3coc(C)n3)cc2)cc1	/	/	?	-27%	/	/
CCn1cc(C(=O)NCCC(=O)NC(C)C)c(=O)c2cc3c(cc21)OCO3	2%	5	23%	-26%	14%	12%
